Many of the other results were omitted from the sample, so hits are more common in it than they were.
Sa growth inh: S. aureus growth inhibition at 42 and 30 °C, primary screen, LtaS inhibitor project, RN4220, two temperatures; OD600, 20 h, 42 °C; active compounds read low; relative growth, % (test concentration not listed); 170,000 tested, 0.53% active;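 active = relative growth at most 50% at the other temperature and 20+ points below 30 °C, or under 10% at both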
Sa helicase inh: inhibitors of S. aureus replicative helicase, primary screen, biochemical, fluorescence unwinding readout. replicative DNA helicase (DnaC/DnaB), Staphylococcus aureus. purified S. aureus helicase, fluorescence unwinding assay. inhibition, % (no concentration beside the values). 120,000 tested, 0.05% active. AID 485395, 2010; in the data active = inhibition above about 25%, passing the limit was not always enough;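 note: 0% = mean of negative control wells and 100% = mean of positive control wells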
* marks the source's active call; other numbers are inactive results.

`CN(c1ccccc1)S(=O)(=O)c1ccc(C(=O)Nc2nnc(C(F)(F)F)o2)cc1` gave Sa growth inh 3.2* and Sa helicase inh 11.
Screening CN1C(=O)CC(=O)N(C)c2cc(S(=O)(=O)N(C)Cc3ccccc3)ccc21 returned Sa growth inh -1.7*.
Screening c1cc2c(cc1NC1CC3CCC1C3)OCO2 (stereo not given) returned Sa growth inh 88 and Sa helicase inh 9.
`N#C/C(=C(\O)c1ccc(C#N)cc1)c1nc2ccccc2s1` gave Sa helicase inh -19.
For C(=N\n1cnnc1)/c1ccc(N(c2ccccc2)c2ccccc2)cc1 the results were Sa growth inh 1.4* and Sa helicase inh 13.
Screening O=C1NN(c2ccccc2)C(=O)/C1=C/c1ccc(SC2CCCCC2)o1 returned Sa growth inh 92 and Sa helicase inh 22.
Screening CS(=O)(=O)c1ccc([C@@H](O)[C@@H](CF)NC(=O)C(Cl)Cl)cc1 returned Sa growth inh -0.4*.
CCC(=O)/C=C1/Sc2ccc(C)cc2N1CC was read as Sa growth inh 127 and Sa helicase inh 1.
For C=CC1=C(C(=O)O)N2C(=O)[C@@H](NC(=O)/C(=N\O)c3csc(N)n3)[C@H]2SC1 (stereo in doubt) the results were Sa growth inh -0.4*.
For N#CCCn1ccc2ccccc21 the results were Sa growth inh 120 and Sa helicase inh -3.
For CC(C)(C)c1ccc(Cn2c(=N)n(CC(O)c3ccco3)c3ccccc32)cc1 (stereo not given) the results were Sa growth inh 31 and Sa helicase inh -4.
For NC(=O)c1ccc(-c2ccccc2)o1 the results were Sa helicase inh -6.
`CCOC(=O)c1ccc2nc(/N=C/NOC(=O)c3cccs3)sc2c1` gave Sa growth inh 65 and Sa helicase inh -10.
`COc1cccc(NC(=O)Cn2sc3ccccc3c2=O)c1` gave Sa growth inh -0.2* and Sa helicase inh 12.
For CC(C)(O/N=C(\C(=O)N[C@@H]1C(=O)N2C(C(=O)[O-])=C(C[n+]3ccccc3)CS[C@H]12)c1csc(N)n1)C(=O)O the results were Sa growth inh 77.
Screening COC(=O)c1c(C)[nH]c(C(=O)CN(C)CC(=O)Nc2c(C)cc(C)cc2C)c1C returned Sa growth inh 117 and Sa helicase inh 30*.
`CC(C)(C)NC(=O)CCN1C(=O)c2ccccc2S1(=O)=O` gave Sa growth inh 100 and Sa helicase inh 13.
Screening Cc1ccccc1Nc1c(-c2ccc(O)cc2)nc2sccn12 returned Sa growth inh 104 and Sa helicase inh 4.
CS(=O)(=O)c1ccc([C@@H](O)[C@@H](COC(=O)CN)NC(=O)C(Cl)Cl)cc1 was read as Sa growth inh 52.
Screening Cc1ccc(-c2cc(C(=O)Oc3ccc(C#N)cc3)no2)cc1C returned Sa growth inh 99.
For O=C(Nc1nnc(C2=COCCO2)o1)c1cccc2ccccc12 the results were Sa growth inh 92 and Sa helicase inh 7.
`Cc1ccc(Cc2c[nH]c(=S)s2)cc1` gave Sa growth inh 23* and Sa helicase inh 9.
O=C(O)c1ccc(CN2CCCCC2)cc1 was read as Sa growth inh 104 and Sa helicase inh 12.
Screening CC(C)(C)C1CCc2nc(NC(=O)c3cccc(Cl)c3)sc2C1 (stereo not given) returned Sa growth inh 13*.
COc1ccc(-c2cc(C(=O)N(C)c3cccc(C)c3)no2)cc1S(=O)(=O)N1CCC(C)CC1 was read as Sa growth inh 107 and Sa helicase inh 7.
Cc1cc(F)ccc1S(=O)(=O)Nc1ccccc1C(=O)OCC(=O)NCc1ccco1 was read as Sa growth inh 81 and Sa helicase inh -2.
CN(C)/N=C/c1cc(Br)c(O)c(Br)c1 was read as Sa growth inh 49 and Sa helicase inh -5.
C=CCN(CC=C)S(=O)(=O)c1ccc(C(=O)Nc2nnc(COC)o2)cc1 was read as Sa growth inh 22 and Sa helicase inh -8.
Screening O=c1c(-c2ccn(-c3ccccc3)n2)c(O)c2ccccc2n1-c1ccccc1 returned Sa growth inh 99 and Sa helicase inh -3.
Screening CC(C)(CNC(=O)Nc1ccc(Cl)c(Cl)c1)N1CCOCC1 returned Sa growth inh -0.6* and Sa helicase inh 12.
For CC1(C)S[C@@H]2[C@H](NC(=O)[C@H](NC(=O)N3CCNC3=O)c3ccccc3)C(=O)N2C1C(=O)O (stereo not given in full) the results were Sa growth inh -1.3*.
`CNCc1ccc(C)o1` gave Sa growth inh 86 and Sa helicase inh 3.
Screening Cc1ccc(-c2c(CN3CCN(c4cccc(C)c4C)CC3)csc2C)cc1 returned Sa growth inh 105.
N#C/C(=C\c1ccco1)c1ccc(Cl)cc1 was read as Sa growth inh 49*.
Screening CC(C)N1C(=O)S/C(=C/c2cc3c(cc2Cl)OCO3)C1=O returned Sa growth inh 86 and Sa helicase inh 13.
Screening O=C(Cc1cccc(C(F)(F)F)c1)OCC(=O)N1CCCCCC1 returned Sa growth inh 106 and Sa helicase inh -13.
Screening C=CCN(CC=C)Cn1nc(Nc2ccccc2F)sc1=S returned Sa growth inh 71 and Sa helicase inh -11.
Screening CC(C)(C)OC(=O)N1CCC(c2nc3c(nnn3Cc3ccccc3Cl)c(=O)[nH]2)CC1 returned Sa growth inh 0.3* and Sa helicase inh 0.
`CCC(=O)N1CCc2cc(S(=O)(=O)N(C)CC(OC)OC)ccc21` gave Sa growth inh 89 and Sa helicase inh 14.
`Cc1nc2c(-c3ccccc3)c(C)[nH]n2c(=O)c1Cc1ccc(Br)cc1` gave Sa growth inh 0.1*.
For CCCCn1cnc2cc(NCc3ccc(Br)cc3)ccc21 the results were Sa growth inh 7.6* and Sa helicase inh 6.
`Cc1nn(CC(=O)N(C)C)c(C)c1S(=O)(=O)N(C)C` gave Sa growth inh 120 and Sa helicase inh 5.
Screening CCN(CC)C(=O)CSc1nnc(COc2ccc(C)cc2)n1N returned Sa growth inh 84 and Sa helicase inh 9.
For C/C(=C/C(=O)C1CC1)C1CC1 the results were Sa growth inh 90 and Sa helicase inh 1.
O=c1oc2ccc(Cl)cc2c(=O)n1-c1cccc(C(F)(F)F)c1 was read as Sa growth inh -0.7* and Sa helicase inh 7.
CC(C)OC(=O)c1cccc2c1-c1ccccc1C2=O was read as Sa growth inh 115.
For CCn1c2ccccc2c2cc(N3C(=O)C=CC3=O)ccc21 the results were Sa growth inh 3.8*.
CCc1nnc(NC(=O)c2nc(S(=O)(=O)Cc3cccc(C)c3)ncc2Cl)s1 was read as Sa growth inh 11.
N[C@@H](C(=O)N[C@@H]1C(=O)N2C(C(=O)O)=C(CSc3cn[nH]n3)CS[C@H]12)c1ccc(O)cc1 (tested in a mixture with another compound) was read as Sa growth inh 27*.
For Nc1ccc2nc(CCCc3nc4ccc(N)cc4s3)sc2c1 the results were Sa growth inh 135 and Sa helicase inh 20.
For O=C(CCn1ccnc1)OCc1ccccc1 the results were Sa growth inh 106 and Sa helicase inh 17.
Screening COc1ccc(CCNC(=O)c2cc3oc4ccccc4c3n2C)cc1OC returned Sa growth inh 116 and Sa helicase inh -22.

Screening results (PubChem)
